These results are taken from PubChem BioAssay (Tox21).

Assay [1] in a line: qHTS assay to identify small molecule antagonists of the vitamin D receptor (VDR) signaling pathway - cell viability counter screen (AID 743225). Note: nearly all actives have a fitted effect of over 50% in size. The gist of the method: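 Cytotoxicity toward the VDR-bla HEK 293T line was scored by ATP-based CellTiter-Glo luminescence, read in the wells already used for the beta-lactamase readout after 16 h compound treatment under 3 nM 1-alpha,25-dihydroxyvitamin D3 stimulation.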
(In qHTS, concentration-response curves come from the screen itself.)

Assay [2] is described as follows: qHTS assay to identify small molecule agonists of the NFkB signaling pathway - cell viability counter screen (AID 1159515; calls by dose curve; note: series mostly up to about 61 µM; nearly all actives have a fitted effect of over 55% in size). Summed up: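 Luminescence from CellTiter-Glo (30 min, room temperature) gives viability, measured in the same wells as the beta-lactamase reporter read. Cells were NFkB-bla ME-180, 2,000 per well, treated 5 hr with compounds.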
Assay [3] is described as follows: qHTS assay to identify small molecule agonists of the endoplasmic reticulum stress response signaling pathway (AID 1159516; active = well fitted activation curve with a large enough effect in the signal ratio in the repeat runs, not every such curve was filed as active; the % refers to the signal ratio). Summed up: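 Read-out is beta-lactamase cleavage of a FRET substrate (405 nm excitation; 460 and 530 nm emissions) in ESRE-bla HeLa cells after a 5 hr compound exposure at 37 C. Substrate incubation ran 2 hr at room temperature.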
A short description of assay [4]: qHTS assay to identify small molecule agonists of the endoplasmic reticulum stress response signaling pathway - cell viability counter screen (AID 1159517; calls by dose curve;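 note: HeLa cells carrying an ER stress response element beta-lactamase reporter; series mostly up to about 61 µM; nearly all actives have a fitted effect of over 50% in size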). Summed up:
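Counter-screen wells were identical to the reporter wells. Cells were plated at 1,500 per well and dosed for 5 hr, then read for luminescence 30 min after CellTiter-Glo addition.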

Assay [5] can be described thus: qHTS assay to identify small molecule antagonists of the retinoid-related orphan receptor gamma (ROR-gamma) signaling pathway - cell viability counter screen (AID 1159520). Note: nearly all actives have a fitted effect of over 50% in size. Summed up: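 Tet-on ROR gamma CHO cells were given compounds for 2 hr, then doxycycline hyclate at 1 uM final, and incubated 16 hr at 37 C. Viability was measured as ATP content by CellTiter-Glo luminescence.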

Assay [6] concerns the target Nuclear receptor ROR-gamma (Homo sapiens) (UniProt P51449). The assay is described as follows: qHTS assay to identify small molecule antagonists of the retinoid-related orphan receptor gamma (ROR-gamma) signaling pathway (AID 1159521;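 note: CHO cells with doxycycline inducible ROR-gamma driving an RORE luciferase reporter; top concentration of the series differs between compounds; nearly all actives have a fitted effect of over 50% in size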). The gist of the method: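 Readout: ONE-Glo luciferase luminescence, 30 min at room temperature. System: Tet-on RORγ CHO, RORE-LUC. Sequence: compound 2 h, doxycycline 1 uM final, 16 h at 37 C.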

A short description of assay [7]: qHTS assay to identify small molecule agonists of the AP-1 signaling pathway - cell viability counter screen (AID 1159525; calls by dose curve; note: nearly all actives have a fitted effect of over 55% in size). Summed up: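 AP-1-bla ME-180 cells in Opti-MEM with 0.5% dialyzed FBS, compound exposure 5 h at 37 C in 15-point titration. Viability read in the same wells as ATP content by CellTiter-Glo luminescence, normalised to tetra-n-octylammonium bromide and DMSO controls.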

The nature of assay [8]: qHTS assay to identify small molecule agonists of the AP-1 signaling pathway (AID 1159526; calls by dose curve).
A short description of assay [9]: qHTS assay to identify small molecule agonists of the RXR signaling pathway - cell viability counter screen (AID 1159529). Note: nearly all actives have a fitted effect of over 50% in size. Note: potency is the fitted concentration of half-maximal effect. Summed up: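 Tox21 10K compounds were tested for cytotoxicity against GeneBLAzer RXR-alpha HEK 293T cells grown in 2% charcoal-stripped FBS. Exposure lasted 16 hr at 37 C, 5% CO2; viability read by CellTiter-Glo luminescence.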
Assay [10] in a line: qHTS assay to identify small molecule antagonists of the retinoid acid receptor (RAR) signaling pathway - cell viability counter screen (AID 1159551). Note: nearly all actives have a fitted effect of over 35% in size. Summed up: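 Luminescent ATP quantitation (CellTiter-Glo) gave cell viability in C3RL4 cells exposed to test chemicals for 6 h at 37 C alongside 1 uM final retinol.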
The nature of assay [11]: qHTS assay to identify small molecule antagonists of the retinoic acid receptor (RAR) signaling pathway (AID 1159552; note: nearly all actives have a fitted effect of over 50% in size). Summed up: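 Overnight-plated C3RL4 reporter cells get compound, then retinol to 1 uM final; plates sit 6 hr at 37 C, 5% CO2. A luciferase reagent is added and light output recorded after 30 min at room temperature.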
Assay [12] is described as follows: qHTS assay to identify small molecule agonists of the retinoic acid receptor (RAR) signaling pathway (AID 1159553). Summed up:
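Luminescence from a RARE-driven luciferase reporter in C3RL4 cells served as the read-out, measured after 30 min with detection reagent at room temperature. Compounds in DMSO were applied for 6 hr at 37 C following overnight seeding.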

The nature of assay [13]: qHTS assay to identify small molecule antagonists of the estrogen related receptor (ERR) signaling pathway from Tox21 library - cell viability counter screen (AID 1224834). Note: nearly all actives have a fitted effect of over 30% in size. Summed up: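 Fluorescence from CellTiter-Fluor gives the viability read-out, taken 30 min after reagent addition. Before that, ERR cells seeded 6 h earlier were incubated with compounds for 17.5 h at 37 C.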

Assay [14] deals with Luciferin 4-monooxygenase (Photinus pyralis) (UniProt P08659). The assay can be described thus: qHTS assay to identify small molecule inhibitors of firefly luciferase (AID 1224835). Note: nearly all actives have a fitted effect of over 25% in size. Note: potency is the fitted concentration of half-maximal effect. Summed up:
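Biochemical qHTS: compounds run as interplate titrations against purified firefly enzyme, with D-luciferin and ATP each at its KM concentration. Light output recorded by CCD imaging.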

A short description of assay [15]: qHTS assay to identify small molecule agonists of the constitutive androstane receptor (CAR) signaling pathway - cell viability counter screen (AID 1224836). Note: series mostly up to about 92 µM; nearly all actives have a fitted effect of over 45% in size. The gist of the method: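 Fluorescence from CellTiter-Fluor indicates live cells after 23 h exposure. The human hepatoma line expresses hCAR and a CYP2B6-2.2kb reporter. Incubation medium contains 0.75 uM PK11195 (final).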

Assay [16] is described as follows: qHTS assay to identify small molecule antagonists of the constitutive androstane receptor (CAR) signaling pathway - cell viability counter screen (AID 1224837). Note: series mostly up to about 92 µM; nearly all actives have a fitted effect of over 45% in size. Summed up:
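HepG2-CYP2B6-hCAR cells, 2500/well, 4 hr pre-incubation; compound titration, 15 conc.; CITCO 50 nM final; 23 hr, 37 C/5% CO2; CellTiter-Fluor, fluorescence intensity.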

Assay [17] concerns the target Nuclear receptor subfamily 1 group I member 3 (Homo sapiens) (UniProt Q14994). The assay can be described thus: qHTS assay to identify small molecule antagonists of the constitutive androstane receptor (CAR) signaling pathway (AID 1224838).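 Note: HepG2 cells stably expressing hCAR with CYP2B6 luciferase reporter stimulated by CITCO; nearly all actives have a fitted effect of over 40% in size.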 Summed up: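 HepG2-CYP2B6-hCAR cells; 4 h pre-incubation; cpd (15 conc) + CITCO 50 nM final; 24 h, 37 C/5% CO2; ONE-Glo, luminescence.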

The nature of assay [18]: qHTS assay to identify small molecule antagonists of the estrogen related receptor signaling pathway with the pleiotropic PPARgamma coactivator (PGC) from Tox21 10K library - cell viability counter screen (AID 1224840; active = well fitted cell-killing curve with a large enough effect in the repeat runs, not every such curve was filed as active; note: nearly all actives have a fitted effect of over 40% in size). Summed up: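 PGC/ERR cells, 2,000/well; 6 h pre-incubation 37 C/5% CO2; cpd in DMSO via pin tool; 17.5 h 37 C; CellTiter-Fluor, 30 min; fluorescence.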

The target in assay [19] is Retinoic acid receptor RXR-alpha (Homo sapiens) (UniProt P19793). The assay can be described thus: qHTS assay to identify small molecule agonists of the RXR signaling pathway (AID 1159527; calls by dose curve; note: nearly all actives have a fitted effect of over 35% in size). The gist of the method: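 Reporter activation is measured as beta-lactamase activity via FRET substrate cleavage (emission 460/530 nm) in HEK 293T cells expressing an RXR-alpha-driven bla construct, following 16 hr compound exposure at 37 C.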

The target of assay [20] is Nuclear receptor subfamily 1 group I member 3 (Homo sapiens) (UniProt Q14994). The assay can be described thus: qHTS assay to identify small molecule agonists of the constitutive androstane receptor (CAR) signaling pathway (AID 1224839).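 Note: HepG2 cells stably carrying human CAR and a CYP2B6 luciferase reporter; series mostly up to about 92 µM; nearly all actives have a fitted effect of over 15% in size.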 The gist of the method:
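Stable hCAR/CYP2B6-2.2kb HepG2 line in DMEM with 10% FBS; compounds (15 concentrations) and 0.75 uM PK11195 final, 24 h at 37 C/5% CO2, then ONE-Glo luminescence after 30 min.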

Structures are written as SMILES. Results filed as inconclusive are left out. Unmarked numbers belong to inactive results. Activity calls are given as the source filed them. Unless noted, calls come from the whole dose curve; as a rule, active = well fitted curve in the direction sought with a large enough effect in the repeat runs; inconclusive = weak or mixed curves; inactive = no such curve, though single readings can be large; an effect the other way counts as inactive or inconclusive.

Nuclear receptor subfamily 1 group I member 3 (Homo sapiens), sequence (Q14994 whole entry, looked up): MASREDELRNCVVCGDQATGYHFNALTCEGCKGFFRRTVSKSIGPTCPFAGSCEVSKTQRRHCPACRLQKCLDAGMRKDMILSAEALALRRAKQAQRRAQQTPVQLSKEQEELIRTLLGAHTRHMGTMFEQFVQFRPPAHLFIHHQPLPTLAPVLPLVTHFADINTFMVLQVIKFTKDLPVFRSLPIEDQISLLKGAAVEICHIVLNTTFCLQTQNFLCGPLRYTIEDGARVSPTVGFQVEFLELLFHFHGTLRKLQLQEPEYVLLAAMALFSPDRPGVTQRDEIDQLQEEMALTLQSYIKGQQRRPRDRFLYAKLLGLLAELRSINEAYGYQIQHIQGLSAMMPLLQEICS
Luciferin 4-monooxygenase (Photinus pyralis), sequence (P08659 whole entry, looked up): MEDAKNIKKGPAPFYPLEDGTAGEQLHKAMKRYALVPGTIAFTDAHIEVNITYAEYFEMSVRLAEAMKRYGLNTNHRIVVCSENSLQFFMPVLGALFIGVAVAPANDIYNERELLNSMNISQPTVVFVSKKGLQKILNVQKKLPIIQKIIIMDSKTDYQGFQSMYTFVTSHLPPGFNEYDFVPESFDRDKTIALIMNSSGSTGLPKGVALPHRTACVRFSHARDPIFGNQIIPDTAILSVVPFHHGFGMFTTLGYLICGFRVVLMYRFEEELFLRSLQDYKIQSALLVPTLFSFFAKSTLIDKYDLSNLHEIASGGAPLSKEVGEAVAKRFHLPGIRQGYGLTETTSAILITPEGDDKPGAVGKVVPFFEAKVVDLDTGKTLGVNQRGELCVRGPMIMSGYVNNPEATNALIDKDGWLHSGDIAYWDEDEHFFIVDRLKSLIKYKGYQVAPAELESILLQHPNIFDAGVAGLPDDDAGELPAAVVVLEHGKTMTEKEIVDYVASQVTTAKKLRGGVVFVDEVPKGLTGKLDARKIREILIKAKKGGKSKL
Retinoic acid receptor RXR-alpha (Homo sapiens), sequence (P19793 whole entry, looked up): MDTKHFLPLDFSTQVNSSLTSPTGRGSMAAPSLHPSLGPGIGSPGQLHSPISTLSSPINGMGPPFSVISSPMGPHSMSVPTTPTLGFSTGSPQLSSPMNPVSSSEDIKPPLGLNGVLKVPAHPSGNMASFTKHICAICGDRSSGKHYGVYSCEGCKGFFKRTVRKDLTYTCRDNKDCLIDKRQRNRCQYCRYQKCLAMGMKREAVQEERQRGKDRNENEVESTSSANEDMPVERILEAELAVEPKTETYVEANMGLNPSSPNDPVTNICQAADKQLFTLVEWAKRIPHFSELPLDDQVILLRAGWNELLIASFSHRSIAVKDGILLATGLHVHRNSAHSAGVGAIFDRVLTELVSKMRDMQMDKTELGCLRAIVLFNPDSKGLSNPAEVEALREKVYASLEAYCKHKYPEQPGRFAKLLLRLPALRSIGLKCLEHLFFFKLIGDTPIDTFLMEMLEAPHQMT

`Nc1nc(Cl)cc(Cl)n1`: the call in assay [1], in assay [2], in assay [4], in assay [5], in assay [6] and in [7] was inactive. The outcome in assay [10], in [11], in [13], in assay [15], in assay [16] and in [17] was inactive. For the same molecule, the call in assay [18] was inactive. Moreover, the Potency entry in assay [3], in assay [8], in assay [9], in assay [12] and in [14] was “inactive” throughout.

With `C[C@@H]1CCC[C@H](C)N1CCCC(O)(c1ccccc1)c1ccccn1` (some centres undefined), the result in [1], in [2], in [4], in assay [5], in [6] and in assay [7] was inactive. Further, the molecule was called inactive in assay [10], in assay [11], in assay [13], in assay [15], in [16] and in assay [17]. The call in assay [18] was inactive. In addition, the Potency result in [8], in assay [19], in [9], in assay [12], in [14] and in assay [20] was “inactive” each time.

As for `Cc1ccc(O)c([N+](=O)[O-])c1`, the molecule was called inactive in assay [1], in assay [2], in [4], in assay [5], in assay [6] and in [7]. Also, the molecule was called inactive in assay [10], in assay [11], in assay [15], in [16], in assay [17] and in [18]. Moreover, the Potency result in assay [3], in assay [8], in [14] and in [20] was “inactive” each time. Also, in assay [9], the Potency is 24.8 µM (active).

`O=c1c(O)c(O)c1=O`: the result in [1], in assay [2], in assay [4], in [5], in assay [6] and in [7] was inactive. Besides, the molecule was classed as inactive in [10], in assay [11], in assay [13], in [15], in [16] and in [17]. Moreover, the molecule was called inactive in [18]. For the same molecule, the Potency result in assay [3], in assay [8], in [9], in assay [12] and in assay [14] was “inactive” each time.

Take `C/C=C(\C)C(=O)OC/C=C(\C)CCC=C(C)C`: the result in assay [1], in [2], in [4], in assay [5], in [6] and in assay [7] was inactive. Besides, the call in assay [10], in assay [11], in assay [13], in [15], in assay [16] and in assay [18] was inactive. Besides, the Potency result in assay [3], in assay [8], in [9], in assay [12] and in assay [14] was “inactive” throughout.

As for `CN(C)CCc1c[nH]c2ccc(C[C@H]3COC(=O)N3)cc12`, the molecule was called inactive in [1], in assay [2], in [4], in [5], in assay [6] and in assay [7]. Further, the molecule was called inactive in assay [10], in [11], in [13], in [15], in assay [16] and in assay [18]. The Potency entry in assay [3], in assay [8], in assay [9], in assay [12] and in [14] was “inactive” in each case.

As for `CC/C=C\CCOC(=O)c1ccccc1`, the result in assay [2], in assay [4], in assay [5], in [6], in assay [7] and in [10] was inactive. The result in assay [11], in [16], in assay [17] and in [18] was inactive. The Potency entry in [3], in [8], in assay [9] and in assay [20] was “inactive” throughout. Further, the Potency in [14] was 7.1 µM (active).

For the molecule `Cc1cc2c(cc1CC(=O)c1sccc1S(=O)(=O)Nc1onc(C)c1Cl)OCO2`, the molecule was called inactive in assay [2], in [4], in assay [5], in [6], in [7] and in assay [10]. Also, the molecule was classed as inactive in assay [11], in assay [13], in assay [15], in [16], in assay [17] and in assay [18]. For the same molecule, the Potency result in assay [3], in [8], in assay [9], in assay [12], in assay [14] and in assay [20] was “inactive” throughout.
